Assay outcomes (PubChem)
In the library only some 17% were active in any assay of this set; here they are far more common.
S2 tox = reduces viability in counter-screen for ATXN expression inhibitors; S2 cells (HEK-293 line with an ATXN2-luciferase reporter) viability, CellTiter-Fluor protease fluorescence, 24 h; Potency, µM (doses to about 56.7 µM), usual class: cytotoxic; 400,000 compounds, 0.49% hits; AID 651635; further: nearly all actives have a fitted effect of over 40% in size
DT40 TDP1 CPT = growth inhibition of DT40 Tdp1-/-;hTDP1 cells with camptothecin (screen for TDP1 inhibitors); chicken DT40 Tdp1-/-;hTDP1 cells + 20 nM CPT, ATP luminescence, 48 h; Potency, µM (titrated, usually from 46.2 µM), for inactives: at the highest dose activity change, negative = growth inhibition, actives largely listed as inhibitors; 420,000 compounds, 12% hits; AID 686979; further: on the % scale 0 is the no-effect control and ±100 the full control effect; nearly all actives have a fitted effect of over 55% in size
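Cell growth measured by CellTiter-Glo luminescence after a minimum 48 h, 37 C compound exposure with 20 nM CPT in Tdp1-knockout DT40 cells stably expressing hTDP1, seeded 400/well; qHTS titration format.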
HepG2 tox = kills HepG2 cells in TGF-b inhibitor counter-screen. 410,000 compounds, 0.76% hits. HepG2 CAGA-GFP viability, ATP luminescence, 18 h. Potency, µM (top dose mostly 46.1 µM), for inactives: at the top dose activity change, negative = cytotoxicity, usual class: cytotoxic
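HepG2 CAGA-GFP cells (1000/well, DMEM with 1% FBS) received compound, then TGF-beta at 500 pg/mL final, and were incubated 18 hours at 37 degrees C. Viability was read by CellTiter-Glo luminescence. Media-only wells were set as complete cell-killing and DMSO as no toxicity.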
DT40 TDP1 no CPT = qHTS for Inhibitors of human tyrosyl-DNA phosphodiesterase 1 (TDP1): qHTS in cells in absence of CPT. DT40 Tdp1-/- hTDP1 cells, no CPT, ATP luminescence, 48 h. Potency, µM (series often up to 46.2 µM), for inactives: at the highest dose activity change, negative = growth inhibition, actives largely listed as inhibitors. 420,000 compounds, 15% hits; further: on the % scale 0 is the no-effect control and ±100 the full control effect; nearly all actives have a fitted effect of over 55% in size
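Stably hTDP1-transfected Tdp1-null chicken DT40 cells were treated with library compounds minus camptothecin and grown for at least 48 hr at 37 °C, after which cellular ATP was quantified by luminescence.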
ATXN2 expr inh = inhibitors of ATXN2 expression. 360,000 compounds, 0.72% hits. HEK-293 ATXN2-luciferase reporter, luminescence, 24 h. Potency, µM (titrated, usually from 57 µM), without a hit: top-dose activity change, negative = inhibition, actives largely listed as inhibitors; further: on the % scale 0 is the no-effect control and ±100 the full control effect; nearly all actives have a fitted effect of over 55% in size
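ATXN2-luciferase reporter cells (luciferase flanked by upstream and downstream ATXN2 gene portions) were treated 24 h at 37 °C with compounds at up to 57 uM. SteadyGlo luminescence gave expression; GF-AFC fluorescence gave viability.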
TGFb SMAD3 inh = inhibitors of TGF-b signaling; HepG2 CAGA-GFP TGF-b/SMAD3 reporter, GFP fluorescence, 18 h; TGF-beta stimulated, 500 pg/mL final; Potency, µM (titrated, usually from 46.1 µM), for the others: at the top dose activity, negative = inhibition, actives largely listed as inhibitors; 410,000 compounds, 1.2% hits; AID 588855; further: on the % scale 0 is the no-effect control and ±100 the full control effect; nearly all actives have a fitted effect of over 65% in size
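Cell-based qHTS in HEPG2 carrying a CAGA-GFP Smad reporter; compounds added before 500 pg/mL final TGF-beta, 18 h incubation at 37 degrees C, GFP fluorescence quantified per cell by imaging cytometry.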
Active calls of the source: *; i = inactive; ? = inconclusive; . = not tested or not shown; [ ] = dose if it differs, or a comment. The call rests on the fitted dose curve; in most records, active means well fitted curve in the direction sought with a large enough effect; inconclusive means small, poorly fitted or top-dose-only effect, or another doubt; inactive means no such curve, though single readings can be large; an effect the other way counts as inactive or inconclusive. Potency means the concentration at half of the fitted maximal effect.

SMILES	S2 tox	DT40 TDP1 CPT	HepG2 tox	DT40 TDP1 no CPT	ATXN2 expr inh	TGFb SMAD3 inh
C/C(=N\NC(=O)c1c(C)nc2ccccn12)c1ccc(O)cc1O	i	3.7µM*	-14%	3.7µM*	?	3%
O=c1cc(-c2ccccc2[N+](=O)[O-])oc2ccccc12	i	16µM*	2%	23µM*	-26%	-19%
COc1ccccc1CNC(=O)COC(=O)c1cnc(C)cn1	i	-6%	1%	-22%	.	0%
O=C(CS(=O)(=O)c1cccc2nsnc12)N1CCN(c2ccccc2)CC1	i	-18%	-7%	?	-4%	-6%
COC(=O)c1ccc(OCCOc2ccccc2C)cc1	i	4%	1%	-5%	21%	31%
C/C(=N\NC(=O)CSCc1ccc([N+](=O)[O-])cc1)c1ccccc1	.	?	32%	16µM*	-18%	-2%
CN(C)S(=O)(=O)c1ccc(Cl)c(NC(=O)COC(=O)/C=C/c2ccc(S(=O)(=O)N3CCOCC3)cc2)c1	i	?	-16%	-29%	12%	?
C[C@H]1CN=C(N(C)C)N1CCCC1CCCC1	i	16µM*	-16%	12µM*	-13%	-2%
Cc1cccc(-c2nc(S(=O)(=O)c3ccc(F)cc3)c(NCCCN3CCOCC3)o2)c1	i	?	-29%	?	-5%	1%
CC1=C(C(=O)N(C)C)CC(CC(=O)NCCN2CCOCC2)C(=O)N1CCCN1CCCC1=O (stereo not given)	i	?	-8%	-7%	-7%	-2%
Cc1ccc(/C=C/c2onc(C)c2S(=O)(=O)N2CCC(C(=O)NCc3ccc(C)o3)CC2)cc1	.	?	-11%	?	.	-22%
Nc1c(C(=O)Nc2nc3ccccc3s2)sc2nc(-c3cccs3)ccc12	i	12µM*	6.3µM*	21µM*	?	208%
CC1(C)CCC(=O)N2CC[C@H]3C[C@H](OC(=O)Nc4ccc(Br)cc4)C[C@@H]1[C@H]32	i	35µM*	-21%	?	13%	-18%
COc1cccc(N2CCN(C(=O)c3ccc(C)c(NC(=O)c4nsc5ccccc45)c3)CC2)c1	i	?	-6%	18µM*	10%	0%
COc1ccc(CCNC(=O)c2ccc3c(c2)CCN3S(=O)(=O)c2ccc(C)cc2)cc1	i	?	-10%	10µM*	-6%	-24%
CCN1CCCC1CNCc1cccc(OC)c1OCc1ccccc1F (stereo not given)	i	-19%	-30%	-7%	-11%	-5%
O=C(NC1CCCCC1)C(CCc1ccccc1)N1CCOCC1 (stereo not given)	i	5%	-19%	1%	-15%	-18%
CCc1ccc(C2c3c(-c4cc(C)ccc4O)n[nH]c3C(=O)N2Cc2cccnc2)cc1 (stereo not given)	.	?	20µM*	?	?	?
Cn1cc(-c2nc3cncnc3n(Cc3ccccc3Cl)c2=O)c2ccccc21	.	-3%	.	-9%	.	.
CCCN1CCN(c2ncnc3sc(C(=O)Nc4ccc(N(CC)CC)cc4C)c(C)c23)CC1	?	23µM*	-34%	15µM*	?	?
Cc1ccccc1C(=O)OCn1nnc2ccccc2c1=O	i	-24%	5%	-30%	9%	15%
Cc1sc2c(c1C)c(=O)n(CCc1ccccc1)c(=O)n2Cc1ccc(F)cc1	i	?	4%	18µM*	-3%	4%
CCOC(=O)C1CCN(C(=O)COC(=O)c2ccc([N+](=O)[O-])o2)CC1	i	?	13µM*	-9%	-11%	18µM*
CN(C)c1nc(N)c([N+](=O)[O-])c(NCCO)n1	i	3%	3%	10%	5%	11%
COc1cc(C)c(CN2C[C@H](Sc3ccccn3)C[C@H]2C(=O)N(C)C)cc1C	i	-43%	.	?	.	.
SMILES	S2 tox	DT40 TDP1 CPT	HepG2 tox	DT40 TDP1 no CPT	ATXN2 expr inh	TGFb SMAD3 inh
O=C(NC(c1ccc(-c2ccccc2)cc1)c1cnccn1)C1CCN(Cc2ccc3c(c2)OCO3)CC1 (stereo not given)	32µM*	5.8µM*	-93%	5.2µM*	?	?
O=c1c2cc(NC(=S)NC3CC3)ccc2nc2n1CCCCC2	i	22%	-4%	-3%	-11%	?
COCCCNC(=S)NNC(=O)C1CC1c1ccc(C(C)(C)C)cc1 (stereo not given)	i	12µM*	-1%	8.2µM*	.	-9%
O=C(NCc1ccccc1Cl)c1ccc(NC(=O)N2CCSc3ccccc32)cc1	i	?	-35%	?	5%	5%
CCc1cc(=O)oc2cc3occ(-c4ccc(OC)c(F)c4)c3cc12	.	4.6µM*	-44%	2.1µM*	?	-52%
Fc1cccc(Cl)c1-c1nnc2ccc3ccccc3n12	i	26µM*	-18%	10µM*	6%	-22%
CN1/C(=C\C(=O)COC(=O)c2ccco2)C(C)(C)c2ccccc21	i	?	-24%	?	-36%	-24%
Cc1c(C)n(C)c2ccc(C(=O)NCc3cccc(F)c3)cc12	.	23µM*	-3%	16µM*	.	0%
c1ccc(-c2nnc(-c3ccccn3)nn2)nc1	i	15µM*	-46%	?	1%	-10%
O=C(NCc1cccnc1)c1cc(Sc2ccc(F)cc2F)nc2ccccc12	i	23µM*	-3%	21µM*	-2%	-4%
Cc1cccc(CN2C(=O)[C@H]3Cc4c([nH]c5ccccc45)C(C)(C)N3C2=O)c1	?	.	-28%	.	?	11µM*
CCN(CC)S(=O)(=O)c1ccc(C(=O)NCC(=O)NC2CC2)cc1	i	5%	-5%	-37%	-15%	-6%
CCc1ccc2[nH]c(=O)c(CN(Cc3ccccc3)Cc3nnnn3Cc3ccco3)cc2c1	?	?	-33%	16µM*	-10%	-13%
